Measurements: the antibiotic and cytotoxicity screens of Wong et al. (2023)
Among all 39,000 compounds or so, about 1,500 (3.8%) were called active. The sample holds actives, similar compounds and a random draw of the others, so the mix is not that of the screen.

What follows are molecules tested on HSkMC (human skeletal muscle cells) (assay: cytotoxicity call (relative viability < 0.9)). Settings: 10 µM.

| SMILES | cytotoxicity call |
| --- | --- |
| C[C@@H]1CCCCO[C@@H](CN(C)S(=O)(=O)c2ccccc2)[C@H](C)CN([C@@H](C)CO)C(=O)c2cc(NS(C)(=O)=O)ccc2O1 | inactive |
| C[C@@H]1CCCCO[C@H](CN(C)C(=O)Nc2ccc3c(c2)OCO3)[C@H](C)CN([C@H](C)CO)C(=O)c2cc(NC(=O)c3ccncc3)ccc2O1 | inactive |
| Cc1ccc(S(=O)(=O)Nc2ccc3c(c2)C(=O)N([C@@H](C)CO)C[C@H](C)[C@@H](CN(C)Cc2ccc(C(F)(F)F)cc2)O3)cc1 | inactive |
| C[C@H]1CN([C@@H](C)CO)C(=O)c2cccc(NC(=O)Nc3cccc4ccccc34)c2O[C@H]1CN(C)C(=O)Nc1ccccc1 | inactive |
| C[C@](N)(Cc1ccc(O)c(O)c1)C(=O)O | inactive |
| CO[C@@H](C(=O)N(C)C[C@H]1OCc2ccccc2-c2c(n(C)c3ccccc23)C(=O)N([C@@H](C)CO)C[C@H]1C)c1ccccc1 | inactive |
| C[C@H](CO)N1C[C@H](C)[C@@H](CN(C)Cc2ccc(Cl)c(Cl)c2)Oc2ccc(NC(=O)Nc3ccc(C(F)(F)F)cc3)cc2CC1=O | active |
| C[C@@H]1CN([C@H](C)CO)C(=O)Cc2cc(NC(=O)Nc3ccc(C(F)(F)F)cc3)ccc2O[C@H]1CN(C)Cc1ccc(C(F)(F)F)cc1 | active |
| C[C@H](CO)N1C[C@H](C)[C@H](CN(C)S(C)(=O)=O)Oc2ccc(NS(=O)(=O)c3ccc(F)cc3)cc2C1=O | inactive |
| COc1cc(OC)cc(C(=O)Nc2nc(-c3ccc4c(c3)CCN4C(=O)CN3CCOCC3)cs2)c1 | inactive |
| C[C@@H]1CCCCO[C@@H](CN(C)Cc2ccncc2)[C@H](C)CN([C@@H](C)CO)C(=O)c2cc(NS(C)(=O)=O)ccc2O1 | inactive |
| CC(C)NC(=O)Nc1ccc2c(c1)C(=O)N([C@@H](C)CO)C[C@@H](C)[C@H](CN(C)S(=O)(=O)c1cn(C)cn1)OCCCC[C@@H](C)O2 | inactive |
| C[C@@H]1CN([C@H](C)CO)C(=O)Cc2cc(NC(=O)Nc3ccc(C(F)(F)F)cc3)ccc2O[C@@H]1CN(C)C(=O)Nc1ccc(C(F)(F)F)cc1 | active |
| C[C@@H]1CCCCO[C@H](CN(C)C(=O)NC2CCCCC2)[C@H](C)CN([C@H](C)CO)C(=O)c2cc(NC(=O)Nc3ccc(F)cc3)ccc2O1 | inactive |
| Nc1ccc(Nc2ccccc2)cc1 | inactive |
| C[C@@H]1CN([C@H](C)CO)C(=O)c2cc(NC(=O)Nc3ccc(C(F)(F)F)cc3)ccc2O[C@@H](C)CCCCO[C@@H]1CN(C)Cc1ccc(C(F)(F)F)cc1 | active |
| C[C@H](CO)N1C[C@H](C)[C@H](CN(C)S(C)(=O)=O)Oc2c(NC(=O)CCCCCC(=O)Nc3ccccc3N)cccc2C1=O | inactive |

| SMILES | cytotoxicity call |
| --- | --- |
| Cc1noc(C)c1NC(=O)Nc1ccc2c(c1)C(=O)N([C@@H](C)CO)C[C@H](C)[C@@H](CN(C)Cc1ccc(C(F)(F)F)cc1)O2 | inactive |
| C[C@@H]1CCCCO[C@H](CN(C)Cc2ccc(C(F)(F)F)cc2)[C@H](C)CN([C@@H](C)CO)C(=O)c2cc(NC(=O)Nc3ccc(C(F)(F)F)cc3)ccc2O1 | active |
| C[C@H](CO)N1C[C@H](C)[C@H](CN(C)Cc2ccc(Cl)c(Cl)c2)OCc2ccccc2-c2c(n(C)c3ccccc23)C1=O | inactive |
| C[C@H](CO)N1C[C@H](C)[C@@H](CN(C)C(=O)Nc2cccc3ccccc23)Oc2ccc(NC(=O)Nc3cccc4ccccc34)cc2CC1=O | active |
| C[C@@H]1CN([C@@H](C)CO)C(=O)c2cc(NC(=O)CCCN(C)C)ccc2O[C@H]1CN(C)S(=O)(=O)c1ccc(Cl)cc1 | inactive |
| C[C@@H]1CCCCO[C@@H](CN(C)C(=O)Nc2ccc(C(F)(F)F)cc2)[C@H](C)CN([C@H](C)CO)C(=O)c2cc(NS(=O)(=O)c3ccc(Cl)cc3)ccc2O1 | active |
| O=C(O)CCNC(=O)c1ccccc1 [listing 2 of 2 here] | inactive |
| O=C(C[C@H]1CC[C@@H]2[C@H](COC[C@@H](O)CN2C(=O)c2cccnc2)O1)NCC1CC1 | inactive |
| O=C1NCc2ccccc21 | inactive |
| C[C@@H]1CN([C@@H](C)CO)C(=O)c2c(c3ccccc3n2C)-c2ccccc2CO[C@@H]1CN(C)Cc1cccc(C(F)(F)F)c1 | active |
| Cc1noc(C)c1S(=O)(=O)Nc1ccc2c(c1)CC(=O)N([C@@H](C)CO)C[C@@H](C)[C@H](CN(C)Cc1ccc(-c3ccccc3)cc1)O2 | active |
| Cc1ccc(S(=O)(=O)Nc2ccc3c(c2)C(=O)N([C@H](C)CO)C[C@H](C)[C@@H](CN(C)C(=O)Cc2ccccc2)OCCCC[C@@H](C)O3)cc1 | inactive |
| O=C(C[C@@H]1CC=CC[C@@H](Cc2ccc(F)cc2)C(=O)OC[C@H](Cc2c[nH]c3ccccc23)NC1=O)NCCO | inactive |
| Cc1ccc(S(=O)(=O)N2C[C@H](O)COC[C@@H]3O[C@H](CC(=O)NCCN4CCCCC4)CC[C@H]32)cc1 | inactive |
| O=C(O)CCNC(=O)c1ccccc1 [listing 1 of 2 here] | inactive |
| Nc1ccc(/C=C/C(=O)NCc2cc3cc(-c4ccc(C(=O)N5CCC(F)(F)CC5)cc4)cc(-c4ccc(F)cc4)c3o2)cn1 | active |
| COc1cccc(C#Cc2ccc([C@H]3[C@H](CO)N4C(=O)CN(S(=O)(=O)c5ccccc5C)C[C@@H]34)cc2)c1 | inactive |
